The nature of experiment [1]: optical density shifts of acrAB sulA E. coli – strain DRC41, OD650, 48 h, E. coli filamentation inducer project, primary screen (AID 1152).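 Also: E. coli MC1000 strain DRC41 lacking acrAB efflux pump and sulA.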 Particulars: higher = more signal, called active from +8 up or from −8 down.
Experiment [2] can be described thus: probe aLefty1 binding on compound microarray – biochemical, small-molecule microarray, 635/667 nm fluorescence, primary screen (AID 1153).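 Also: score merges spot fluorescence with signal-to-noise ratio from the scanned slide images.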 Particulars: higher = more signal.
Experiment [3] can be described thus: plasmodial surface anion channel blockers, osmotic lysis – cell-based, P. falciparum Indochina, OD700, 1 h, primary screen (AID 1154). Particulars: P. falciparum Indochina infected RBC osmotic lysis, higher = more signal, called active from +8 up or from −8 down.
The nature of experiment [4]: plasmodial surface anion channel blockers, osmotic lysis – cell-based, P. falciparum Indochina, OD700, 2 h, primary screen (AID 1155).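 Also: lysis reports solute entry through the parasite surface anion channel PSAC.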 Particulars: P. falciparum Indochina infected erythrocytes, higher = more signal, called active from +8 up or from −8 down.
A short description of experiment [5]: changes in parasitized red cell lysis, either direction – P. falciparum Indochina, OD700, 3 h, PSAC antagonist project, primary screen (AID 1156). Particulars: P. falciparum-infected erythrocytes, osmotic lysis, higher = more signal, called active from +8 up or from −8 down.
Experiment [6] in a line: plasmodial surface anion channel blockers, osmotic lysis – cell-based, P. falciparum Indochina, OD700, 18 h, primary screen (AID 1157). Particulars: P. falciparum Indochina infected erythrocytes, osmotic lysis OD700, 18 h; higher = more signal, called active from +8 up or from −8 down.
The nature of experiment [7]: S6 kinase pathway phospho-S6 level changes – cell-based, A549, cytoblot, luminescence, serum-stimulated, primary screen (AID 1158).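 Also: serum-stimulated A549 lung adenocarcinoma cells; signal is phosphorylated S6 detected by cytoblot immunostaining with HRP secondary.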 Particulars: 5 h, higher = more signal.
Experiment [8] deals with NADPH oxidase 2 (Homo sapiens) (UniProt P04839). The experiment can be described thus: compounds shifting NOX2 Amplex Red fluorescence – cell-based, HEK293-NOX2, PMA-stimulated, NOX inhibitor project, primary screen (AID 1159). Also: test concentration not given here. Particulars: 45 min, higher = more signal, called active from +8 up or from −8 down.
The target in experiment [9] is NADPH oxidase 4 (Homo sapiens) (UniProt Q9NPH5). The experiment can be described thus: compounds shifting NOX4 Amplex Red fluorescence – cell-based, HEK293-NOX4, tetracycline-induced, NOX inhibitor project, primary screen (AID 1160). Particulars: HEK293-NOX4, Amplex Red H2O2 fluorescence, 45 min; higher = more signal, called active from +8 up or from −8 down.
Experiment [10] concerns the target NADPH oxidase 5 (Homo sapiens) (UniProt Q96PH1). Description: compounds shifting NOX5 Amplex Red fluorescence – cell-based, HEK293-NOX5, NOX inhibitor project, primary screen (AID 1161). Particulars: HEK293-NOX5, ionomycin, 45 min, higher = more signal.
Experiment [11] in a line: compound effects on lung adenocarcinoma cell viability – A549, calcein-AM fluorescence, 48 h, basal, profiling panel (AID 1162). Also: test concentration not given here. Particulars: higher = more signal.
A short description of experiment [12]: compound effects on differentiated 3T3-L1 adipocyte viability – cell-based, 3T3-L1 adipocytes, calcein-AM fluorescence, 48 h, basal, profiling panel (AID 1163). Also: test concentration not given here. Particulars: 3T3-L1 adipocytes viability, higher = more signal.
A short description of experiment [13]: compound effects on hepatocellular carcinoma cell viability – HepG2, calcein-AM fluorescence, 48 h, basal, profiling panel (AID 1164). Also: test concentration not given here. Particulars: higher = more signal.
A short description of experiment [14]: compound effects on multiple myeloma cell viability – MM1S, calcein-AM fluorescence, 48 h, basal, profiling panel (AID 1165).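 Also: viability of MM1S multiple myeloma cells under basal unstimulated conditions; test concentration not given here.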 Particulars: higher = more signal.
A short description of experiment [15]: calcein-AM signal in unstimulated myeloma cells – cell-based, calcein-AM fluorescence, 48 h, PK04 Diversity Set, profiling panel (AID 1166).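 Also: cells grown under basal conditions without added stimulus; test concentration not given here.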 Particulars: RPMI8226 myeloma viability, higher = more signal.
Experiment [16] in a line: JC-1 mitochondrial signal, unstimulated HepG2 cells – cell-based, JC-1 fluorescence, 24 h, 100 nL compound, profiling panel (AID 1167). Also: test concentration not given here. Particulars: HepG2 mitochondrial potential, higher = more signal.
Experiment [17] in a line: JC-1 mitochondrial signal, unstimulated adipocytes – cell-based, JC-1 fluorescence, 3T3-L1 adipocytes, 24 h, 100 nL compound, profiling panel (AID 1168). Also: test concentration not given here. Particulars: JC-1 mitochondrial fluorescence, higher = more signal, called active from +8 up or from −8 down.
Experiment [18] can be described thus: JC-1 mitochondrial signal, unstimulated myeloma cells – cell-based, JC-1 fluorescence, RPMI8226, 24 h, 100 nL compound, profiling panel (AID 1169). Also: test concentration not given here. Particulars: JC-1 mitochondrial potential fluorescence, higher = more signal.
A short description of experiment [19]: JC-1 mitochondrial signal, unstimulated MM1S myeloma – cell-based, JC-1 fluorescence, 24 h, 100 nL compound, profiling panel (AID 1170). Also: test concentration not given here. Particulars: MM1S mitochondrial potential, higher = more signal.
The nature of experiment [20]: resazurin metabolic signal in A549 cells – cell-based, resazurin fluorescence, 24 h, PK04 Diversity Set, profiling panel (AID 1171). Also: test concentration not given here. Particulars: A549 viability, higher = more signal, called active from +8 up or from −8 down.

Data on eight compounds can be found in PubChem BioAssay.

Active and inactive are the calls of the source.

Chain of NADPH oxidase 2 (Homo sapiens) (P04839 whole entry, looked up): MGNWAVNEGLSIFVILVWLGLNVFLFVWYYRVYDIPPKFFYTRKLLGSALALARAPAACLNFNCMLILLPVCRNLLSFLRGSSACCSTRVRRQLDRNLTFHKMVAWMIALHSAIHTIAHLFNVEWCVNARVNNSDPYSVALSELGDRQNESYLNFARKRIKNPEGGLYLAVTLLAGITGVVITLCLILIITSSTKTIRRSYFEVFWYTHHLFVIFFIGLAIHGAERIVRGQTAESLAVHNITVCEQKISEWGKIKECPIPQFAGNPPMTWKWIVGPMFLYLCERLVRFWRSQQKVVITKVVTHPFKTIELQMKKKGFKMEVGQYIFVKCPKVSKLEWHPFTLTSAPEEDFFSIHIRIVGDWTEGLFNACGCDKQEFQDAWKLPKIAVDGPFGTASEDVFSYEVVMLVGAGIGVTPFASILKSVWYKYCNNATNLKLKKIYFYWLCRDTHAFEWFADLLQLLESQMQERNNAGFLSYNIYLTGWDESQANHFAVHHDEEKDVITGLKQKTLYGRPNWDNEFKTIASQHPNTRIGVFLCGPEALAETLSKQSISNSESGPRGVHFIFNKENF
Chain of NADPH oxidase 5 (Homo sapiens) (Q96PH1 whole entry, looked up): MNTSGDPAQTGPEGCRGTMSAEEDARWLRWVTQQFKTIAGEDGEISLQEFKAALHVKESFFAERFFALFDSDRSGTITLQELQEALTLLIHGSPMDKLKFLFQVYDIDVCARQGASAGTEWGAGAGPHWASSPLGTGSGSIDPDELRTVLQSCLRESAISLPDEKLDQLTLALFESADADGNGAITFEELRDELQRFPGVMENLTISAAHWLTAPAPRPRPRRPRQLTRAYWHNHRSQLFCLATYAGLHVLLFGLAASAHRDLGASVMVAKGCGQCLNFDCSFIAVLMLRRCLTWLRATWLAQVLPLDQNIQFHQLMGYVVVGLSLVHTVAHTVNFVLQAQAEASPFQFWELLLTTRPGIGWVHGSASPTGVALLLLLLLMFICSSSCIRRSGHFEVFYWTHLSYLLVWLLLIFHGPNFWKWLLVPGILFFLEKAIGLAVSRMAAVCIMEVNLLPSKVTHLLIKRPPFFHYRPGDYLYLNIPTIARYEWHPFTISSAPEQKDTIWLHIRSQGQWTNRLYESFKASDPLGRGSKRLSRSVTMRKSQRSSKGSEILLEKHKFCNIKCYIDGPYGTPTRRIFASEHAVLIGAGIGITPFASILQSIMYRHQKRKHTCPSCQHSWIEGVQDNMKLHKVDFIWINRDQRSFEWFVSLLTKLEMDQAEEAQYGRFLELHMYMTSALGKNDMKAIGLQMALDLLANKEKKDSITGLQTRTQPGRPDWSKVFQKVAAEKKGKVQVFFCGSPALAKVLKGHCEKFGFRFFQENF
Chain of NADPH oxidase 4 (Homo sapiens) (Q9NPH5 whole entry, looked up): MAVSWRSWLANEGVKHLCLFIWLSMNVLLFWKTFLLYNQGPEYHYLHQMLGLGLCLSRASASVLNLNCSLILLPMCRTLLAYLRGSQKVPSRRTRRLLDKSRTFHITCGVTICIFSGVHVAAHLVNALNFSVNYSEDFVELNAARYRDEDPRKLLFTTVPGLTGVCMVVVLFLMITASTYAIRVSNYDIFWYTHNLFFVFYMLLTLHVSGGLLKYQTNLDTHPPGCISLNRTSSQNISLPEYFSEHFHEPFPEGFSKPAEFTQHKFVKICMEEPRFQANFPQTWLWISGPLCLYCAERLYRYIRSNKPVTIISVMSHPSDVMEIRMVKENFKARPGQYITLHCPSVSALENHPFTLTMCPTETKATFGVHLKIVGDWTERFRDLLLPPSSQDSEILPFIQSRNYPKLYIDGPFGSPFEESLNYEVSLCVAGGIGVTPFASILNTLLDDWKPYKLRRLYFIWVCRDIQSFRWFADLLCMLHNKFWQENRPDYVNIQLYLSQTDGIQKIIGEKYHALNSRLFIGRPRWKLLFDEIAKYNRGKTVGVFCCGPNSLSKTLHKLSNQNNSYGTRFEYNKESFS

For `COc1ccc([Si](C)(C)[C@H]2[C@H](CCn3cc([C@H](O)c4ccccc4)nn3)O[C@@]3(C(=O)N(Cc4ccc(N5CCC5=O)cc4)c4ccccc43)[C@@H]2C)cc1`, the z-score was 0.503 (inactive) in [1]; 30.5 (active) in experiment [3]; 27.1 (active) in [4]; 1.25 (inactive) in experiment [5]; 2.07 (inactive) in experiment [6]; 0.436 in experiment [7]. The z-score is 0.923 (inactive) in [8]; 1.6 (inactive) in [9]; 2.22 in experiment [10]; 0.399 in experiment [11]; 1.19 in experiment [12]; -0.541 in experiment [13]. Moreover, the z-score is -0.695 in experiment [14]; -0.412 in experiment [15]; 0.411 in experiment [16]; -0.391 (inactive) in [17]; -0.445 in experiment [18]; -0.202 in [19]. Further, in [20], the z-score is -0.869 (inactive). For the same compound, in experiment [2], the composite z-score is 0.0341.
With `COc1ccc([Si](C)(C)[C@H]2[C@H](CCn3cc([C@H](O)c4ccccc4)nn3)O[C@@]3(C(=O)N(Cc4cccc(N5C(=O)c6cccc7cccc5c67)c4)c4ccccc43)[C@@H]2C)cc1`, the z-score in experiment [1] is -0.749 (inactive); in [3] it was 1.23 (inactive); in experiment [4], -0.38 (inactive); in experiment [5], -0.58 (inactive); in [6] it was 0.376 (inactive); in experiment [7], -0.0203. Besides, the z-score in experiment [8] was 0.918 (inactive); in [9], 1.57 (inactive); in experiment [10] it was 1.56; in [11] it was -0.252; in [12], 0.0344; in experiment [13], -0.506. For the same compound, the z-score in [14] was -0.342; in experiment [15] it was -1.56; in experiment [16], -0.411; in experiment [17], -1.63 (inactive); in experiment [18], -0.00407; in [19] it was -0.319. Further, in experiment [20], the z-score was -0.884 (inactive). The composite z-score in [2] was -0.0141.
Turning to `[N-]=[N+]=Nc1ccccc1C[C@]1(C(=O)NCc2ccccc2)N=C(c2ccc(OCCCO)cc2)O[C@H]1c1ccccc1`, the z-score in experiment [1] is 0.383 (inactive); in experiment [3], 17.6 (active); in experiment [4] it was 3.08 (inactive); in [5], 1.14 (inactive); in experiment [6], 0.786 (inactive); in [7] it was -0.16. In addition, the z-score was -0.172 (inactive) in [8]; 1.45 (inactive) in experiment [9]; 1.03 in [10]; -1.66 in experiment [11]; -0.651 in experiment [12]; -1.14 in experiment [13]. Also, the z-score in experiment [14] was -2.41; in [15] it was -2.86; in experiment [16], 1.88; in [17], -0.095 (inactive); in [18], -1.13; in experiment [19], -1.73. Besides, the z-score in experiment [20] was -0.395 (inactive). The composite z-score in experiment [2] worked out at 0.394.
Take `CC(C)C(=C=CC[C@@H](O)c1ccccc1OCCO)C[C@@H](O)COCc1ccccc1`: the z-score in experiment [1] is 1.6 (inactive); in experiment [3], 6.77 (inactive); in experiment [4], 2.19 (inactive); in experiment [5] it was -1.43 (inactive); in experiment [6] it was -0.119 (inactive); in experiment [7], 0.86. Besides, the z-score in experiment [8] is 0.0182 (inactive); in [9] it was 0.489 (inactive); in experiment [10], -1.52; in experiment [11], 1.03; in experiment [12], 0.435; in experiment [13] it was 0.146. Besides, the z-score in experiment [14] was -0.338; in experiment [15], -0.399; in experiment [16] it was 0.324; in experiment [17], 0.791 (inactive); in [18] it was 0.0761; in experiment [19], 0.339. Also, the z-score in experiment [20] was 0.15 (inactive). For the same compound, the composite z-score in [2] is -0.103.
As to `CC(C)C(O)C1C=CC2C(=O)N(C)C(=O)C2N1Nc1ccccc1` (stereo not given), the z-score in experiment [1] is -0.532 (inactive); in experiment [3] it was -0.162 (inactive); in experiment [4], 1.18 (inactive); in experiment [5], 0.448 (inactive); in experiment [6] it was 0.778 (inactive); in experiment [7] it was -0.679. Also, the z-score in experiment [8] is -1.43 (inactive); in experiment [9] it was -3.72 (inactive); in [10] it was -2.93; in [11], 0.678; in [12], -0.955; in [13], 0.0515. For the same compound, the z-score was -1.53 in [14]; -0.283 in experiment [15]; -0.993 in [16]; -1.15 (inactive) in experiment [17]; -0.0596 in experiment [18]; -0.254 in [19]. Further, in [20], the z-score was 0.204 (inactive). Moreover, in [2], the composite z-score was 0.124.
In the case of `CC=CC(O)C1C=CC2C(=O)N(C)C(=O)C2N1Nc1ccc([N+](=O)[O-])cc1[N+](=O)[O-]` (stereo not given), the z-score in experiment [1] was -1.33 (inactive); in experiment [3], 1.67 (inactive); in [4], 0.917 (inactive); in [5], 0.566 (inactive); in experiment [6], 1.1 (inactive); in [7], -0.711. Moreover, the z-score in experiment [8] was -0.379 (inactive); in [9], -1.05 (inactive); in experiment [10], -1.09; in experiment [11], -0.481; in [12], -0.682; in experiment [13], 0.275. Moreover, the z-score is -1.73 in [14]; -0.485 in [15]; -0.744 in experiment [16]; -0.453 (inactive) in experiment [17]; 0.0263 in experiment [18]; -0.635 in [19]. Moreover, the z-score in experiment [20] was -0.574 (inactive). This compound yielded a composite z-score in experiment [2] of -0.094.
`O=C1O[C@@H](c2ccccc2)[C@@H](c2ccccc2)N2[C@@H](c3ccc(O)cc3)[C@]3(C(=O)Nc4ccc(C#CCCO)cc43)[C@@H](C(=O)Nc3nc4ccccc4s3)[C@H]12`: the z-score in experiment [1] was 0.341 (inactive); in experiment [3], 1.35 (inactive); in experiment [4], 1.19 (inactive); in [5], -0.743 (inactive); in [6], 1.63 (inactive); in experiment [7], -0.435. In addition, the z-score was 1.1 (inactive) in experiment [8]; 0.604 (inactive) in experiment [9]; -0.073 in experiment [10]; 1.06 in [11]; 0.225 in experiment [12]; 0.609 in experiment [13]. In addition, the z-score in experiment [14] was -2.66; in [15], -2.65; in experiment [16], -3.79; in experiment [17], -1.3 (inactive); in experiment [18], -0.503; in [19] it was -1.03. In addition, the z-score in experiment [20] is 0.621 (inactive). Also, in experiment [2], the composite z-score stood at 0.139.
With `C=C(CCCC)C(=O)CC[C@@H](OC(=O)c1cccnc1)c1ccccc1OCCO`, the z-score is 0.225 (inactive) in [1]; 22.3 (active) in experiment [3]; 5.38 (inactive) in experiment [4]; 0.88 (inactive) in [5]; 0.871 (inactive) in experiment [6]; 0.315 in experiment [7]. The z-score in experiment [8] is -1.73 (inactive); in [9] it was -0.158 (inactive); in experiment [10] it was -1.44; in experiment [11], -0.528; in [12] it was 0.101; in [13], -0.14. Besides, the z-score was -3.21 in experiment [14]; -2.92 in experiment [15]; 0.0547 in experiment [16]; 0.361 (inactive) in [17]; -0.754 in experiment [18]; -1.33 in experiment [19]. Moreover, the z-score in [20] is 0.335 (inactive). The composite z-score in [2] was -0.101.
